# Screens from PubChem BioAssay.
# ELG1 genotoxic: qHTS screen for small molecules that induce genotoxicity in human embryonic kidney (HEK293T) cells expressing luciferase-tagged ELG1; HEK293T ELG1-luciferase reporter, luminescence, 16 h; Potency, µM (titrated, usually from 46 µM), usual class: activators; actives 1.3% (n = 330,000); AID 504466, 2011; note: nearly all actives have a fitted effect of over 60% in size
#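 ELG1-luciferase HEK293T cells, 2,000/well; compound pinned in; 16 hr, 37 °C, 5% CO2; ONE-Glo, 30 min RT; luminescence on CCD imager.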
# SMN2 splice enh: qHTS Assay for Enhancers of SMN2 Splice Variant Expression | HEK293 SMN2-luciferase splicing reporter, luminescence, 30-36 h | Potency, µM (doses to about 46.1 µM), usual class: activators | actives 2.8% (n = 210,000) | AID 1458, 2008; note: nearly all actives have a fitted effect of over 55% in size
#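 HEK293 cells carry an SMN2 minigene-luciferase reporter in which exon 7 inclusion puts luciferase in frame. Cells were seeded at 2000 cells/well, attached for 10-12 hours, then exposed to compounds for 30-36 hours at 37C before ONE-Glo luminescence.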
# NPC1 promoter act: qHTS Assay for NPC1 Promoter Activators; Huh7 NPC1 promoter luciferase reporter, 24 h; Potency, µM (highest dose often 9.22 µM), usual class: activators; actives 2.4% (n = 320,000); AID 485313, 2010; note: nearly all actives have a fitted effect of over 60% in size
#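 Quantitative HTS used a cell-based reporter: Huh7 cells stably bearing the NPC1 promoter upstream of luciferase were treated with compounds for 24 h, and promoter activation was read as luminescence.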
# FLuc modulator: qHTS profiling assay for firefly luciferase inhibitor/activator using purifed enzyme and Km concentrations of substrates (counterscreen for miR-21 project) | purified FLuc, Km substrates, luminescence inhibition | Potency, µM (doses to about 57.5 µM), actives largely listed as inhibitors | actives 6.9% (n = 360,000); note: nearly all actives have a fitted effect of over 55% in size
# Target sequence (P08659 whole entry, looked up): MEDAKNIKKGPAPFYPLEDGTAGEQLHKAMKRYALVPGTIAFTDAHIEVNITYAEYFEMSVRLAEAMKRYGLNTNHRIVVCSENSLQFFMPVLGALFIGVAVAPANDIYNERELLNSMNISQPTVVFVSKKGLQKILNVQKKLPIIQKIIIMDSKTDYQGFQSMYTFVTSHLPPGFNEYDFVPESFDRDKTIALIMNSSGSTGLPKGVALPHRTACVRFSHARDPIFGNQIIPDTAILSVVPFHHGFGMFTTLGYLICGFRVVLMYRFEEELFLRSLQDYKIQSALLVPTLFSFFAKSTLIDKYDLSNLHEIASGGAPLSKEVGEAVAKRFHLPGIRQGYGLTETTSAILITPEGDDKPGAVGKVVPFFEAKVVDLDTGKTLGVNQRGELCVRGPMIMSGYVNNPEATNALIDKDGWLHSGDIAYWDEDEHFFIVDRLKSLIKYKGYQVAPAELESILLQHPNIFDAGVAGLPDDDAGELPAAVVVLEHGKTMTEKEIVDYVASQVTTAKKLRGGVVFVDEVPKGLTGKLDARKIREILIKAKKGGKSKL
#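 Purified P. pyralis luciferase (10nM final) with 10uM D-luciferin and 10uM ATP (Km levels) in 50mM Tris acetate pH 7.5, 10mM Mg acetate, 0.01% Tween-20, 0.05% BSA; qHTS 6-point titration, ~60 µM downward; luminescence read.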
# Rab9 promoter act: qHTS Assay for Rab9 Promoter Activators; Huh7 Rab9 promoter-luciferase reporter, luminescence, 24 h; Potency, µM (doses to about 9.22 µM), actives largely listed as activators; actives 2.8% (n = 320,000); AID 485297, 2010; note: nearly all actives have a fitted effect of over 60% in size
#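 Promoter activation is measured as luciferase luminescence in Huh7 cells stably transfected with a Rab9 promoter–luciferase construct, following 24 h compound exposure at 37 °C and 10 min reagent incubation at ambient temperature.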
# Numbers stand for hits; – = inactive; ? = inconclusive; · = not tested or not shown; [ ] = another dose, or the depositor's remark. The list is not random: actives were taken first. Their share in the collection is about 7.5%. Calls come from the whole dose curve; as a rule, active = well fitted curve in the direction sought with a large enough effect; inconclusive = small, poorly fitted or top-dose-only effect, or another doubt; inactive = no such curve, though single readings can be large; an effect the other way counts as inactive or inconclusive.
SMILES,ELG1 genotoxic,SMN2 splice enh,NPC1 promoter act,FLuc modulator,Rab9 promoter act
COc1ccc2cc1Oc1ccc(cc1)C[C@@H]1c3c(cc(OC)c4c3Oc3cc5c(cc3O4)CCN[C@H]5C2)CCN1C,·,–[9.22 µM],·,·,·
CNS(=O)(=O)c1cn(CC(=O)N2CCN(c3cc(C)ccc3C)CC2)cc1S(=O)(=O)NC,·,·,·,–,·
CCc1ccc(-n2nc(C)c3c(C(=O)Nc4cc(OC)cc(OC)c4)cc(C)nc32)cc1,·,·,·,–,·
O=C(N/N=C\c1cn[nH]c1-c1ccccc1)c1cccs1,–,–,–,23.9µM,–
O=c1cc(-c2ccc(O)cc2)oc2ccc3ccccc3c12,?,·,0.89µM,0.067µM,?
COc1cc(NC(=O)CSc2nc(-c3ccccc3)no2)cc(OC)c1,·,·,·,–,·
N#CCCN1CCN(C(=S)c2ccc(-c3ccc(Cl)c(Cl)c3)o2)CC1,?,–,–,15.1µM,–
CCCn1c(O)c(/C=C2\C=NN=C2c2ccccc2)sc1=S,–,–,–,–,–
O=C(NC1=NCCS1)c1sc2ccccc2c1Cl,2.91µM,12.6µM,1.26µM,2.13µM,1.12µM
O=c1oc2cc(O)ccc2c2oc3cc(O)ccc3c12,–,–,–,19µM,–
CCOC(=O)N/N=C/c1cn(Cc2ccc(Cl)cc2)c2ccccc12,–,–,–,–,–
COc1ccc(C(=O)N/N=C(/C)c2cccc(NC(=O)c3ccncc3)c2)cc1OC,–,·,–,?,–
CC1CCc2nc(/C(C#N)=C/c3ccncc3)sc2C1 (configuration not stated),?,17.8µM,2.82µM,9.53µM,3.16µM
Cc1cnn(-c2cc(N/N=C/c3ccccc3F)ncn2)c1,?,–,–,–,–
COC(=O)N/N=C\C=C\c1ccc2c(c1)OCO2,–,–,4µM,15µM,3.5µM
COc1ccc(C(=O)Nc2cccc(C(C)=O)c2)c(OC)c1OC,?,–,–,12µM,–
CC(C)[C@@H](CO)NC(=O)c1ccc2c3n(nc2c1)-c1ccccc1CO3,?,·,0.5µM,1.7µM,?
Cc1cc(NC(NC(=O)c2ccco2)(C(F)(F)F)C(F)(F)F)no1,–,–,–,–,–
Cn1c(COc2ccc3ccccc3c2)nnc1SCC(=O)OC1CCCCC1,–,–,–,?,–
COc1ccc(Cc2nc3ccccc3n2CC(=O)N/N=C/c2ccccc2)cc1OC,–,–,–,–,–
O=C(COC(=O)c1cccc(S(=O)(=O)N2CCOCC2)c1)NCc1ccccc1,–,·,·,·,·
COC(=O)c1cc2oc3ccccc3c2n1CC(=O)Nc1ccc(F)c(Cl)c1,·,–,·,–,·
COc1ccc(C(c2c(C)n(C)n(-c3ccccc3)c2=O)c2c(C)n(C)n(-c3ccccc3)c2=O)cc1OC,–,·,–,–,–
O=C(NCCN1CCCC1)c1cc(-c2ccncc2)nc2ccc(S(=O)(=O)N3CCOCC3)cc12,–,–,–,–,–
CS(=O)(=O)N1N=C(c2ccc(Br)cc2)CC1c1cccs1 (configuration not stated),?,–,?,15µM,?
SMILES,ELG1 genotoxic,SMN2 splice enh,NPC1 promoter act,FLuc modulator,Rab9 promoter act
Cc1ccc(-c2nnc(-c3cccc(NC(=O)c4cccs4)c3)o2)cc1,–,–,–,2.7µM,–
COc1ccc(/C=C/C(=O)NC(=S)NNC(=O)c2ccco2)cc1,–,–,–,–,–
CC1Cc2ccccc2N1S(=O)(=O)c1cccc(C(=O)N2CCN(c3ncccn3)CC2)c1 (configuration not stated),–,0.56µM,–,–,–
CCc1nnc(NC(=O)C=C(C)C)s1,?,10µM,?,?,?
N#Cc1cnn(-c2nc3sc4c(c3c(=O)[nH]2)CCCC4)c1N,–,–,–,6µM,–
CCC(=O)Nc1cccc(-c2nc3ccccc3o2)c1,–,–,–,?,–
FC(F)Oc1ccc(NC(=S)NC23CC4CC(CC(C4)C2)C3)cc1,–,·,–,19µM,–
Cc1ccccc1NC(=O)C(=O)NCCCN1CCCC1=O,–,·,–,?,–
C(=C\c1nnc(-c2cccs2)o1)/c1ccccc1,?,?,2.5µM,5.4µM,2.5µM
COc1cc(/C=N/Nc2ccc(F)cc2F)cc(OC)c1O,–,–,–,17µM,–
O=C(CC(Nc1ccc(F)cc1)C(=O)O)c1ccccc1 (configuration not stated),1.03µM,12.6µM,1.12µM,1.07µM,1.26µM
CC1CCC/C(=C(\C#N)c2nc(-c3cc4ccccc4oc3=O)cs2)C1 (configuration not stated),?,–,2.5µM,1.7µM,1.8µM
COc1ccc(OC)c(C2CC(=O)Nc3c2c(=O)[nH]c2ncnn32)c1 (configuration not stated),–,–,–,–,–
COc1ccc(C2=NN(C(C#N)c3ccc(OC)cc3)C(c3ccccc3)C2)cc1 (configuration not stated),?,?,?,23.9µM,?
Cc1nnc(NC(=O)Nc2cccc(Cl)c2)s1,–,–,?,?,?
CCNC(=S)N(CCc1c(C)[nH]c2ccccc12)Cc1cc(OC)c(OC)c(OC)c1,–,–,–,–,–
O=c1[nH]c(COc2ccc(Cl)cc2Br)nc2ccccc12,?,·,2.8µM,6µM,2.8µM
C=CCc1cc(/C=C/c2nc(O)c([N+](=O)[O-])c(=O)[nH]2)cc(OC)c1O,–,–,–,16.9µM,–
O=C(Nc1nc(-c2ccc(Cl)s2)cs1)c1cccs1,–,–,?,10.7µM,–
CCN1CCN(C(=O)c2cc(-c3ccc(Cl)s3)nc3ccccc23)CC1,–,·,–,19µM,–
O=C(Cc1ccccc1)Nc1ccc(NC(=O)c2cccs2)cc1,–,–,–,–,–
O=C(CSc1nnc(NC(=O)Nc2ccccc2)s1)Nc1cccc(F)c1,·,·,·,1.5µM,·
NS(=O)(=O)c1ccc(Nc2nc(-c3ccc(F)cc3)cs2)cc1,–,–,–,–,–
Cc1ccc2oc(Nc3nc(C)cc(C)n3)nc2c1,–,–,?,?,3.16µM
O=C(Nc1ccc(Br)cn1)c1ccc(COc2c(F)c(F)cc(F)c2F)o1,–,·,–,–,–
CC(C)N(C(=O)COC(=O)CNC(=O)c1ccc(Br)cc1)c1ccccc1,–,–,–,–,–
CS(=O)(=O)N1CCc2cc(C(=O)N3CCOCC3)ccc21,–,–,–,–,–
CCOc1ccc(C2C(=O)N(C3CCCCCC3)CC(=O)N2CCc2ccc(Cl)cc2)cc1OC (configuration not stated),·,·,·,–,·
O=C(/C=C/c1ccco1)c1ccccc1O,?,·,–,11µM,–
CCS(=O)(=O)c1ccc2oc(Nc3ccccc3Br)nc2c1,10.3µM,·,2.51µM,9.53µM,2µM
